According to PubChem BioAssay (NCATS):
Inconclusive results are not listed. Calls of active or inactive are those of the source. Unless noted, calls follow the shape of the dose curve; as a rule, active = well fitted inhibition curve with a large enough effect; inconclusive = small, poorly fitted or top-dose-only effect; inactive = flat fitted curve, though single readings scatter.

Tests used:
[1] = S16 Schwann cell PMP22 intronic element beta-lactamase assay (AID 624044; calls by dose curve; also: nearly all actives have a fitted effect of over 15% in size)
Procedure, shortened: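 Rat S16 Schwann cells with beta-Lac driven by a PMP22 intronic element, compound-treated 24 h at 37 °C. LiveBLAzer FRET B/G read: 460 nm normalized to potassium clavulanate vs DMSO; 535 nm FRET as viability; concentration-effect curves classified.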

3D7 = test: qHTS profiling for inhibitors of Plasmodium falciparum proliferation (AID 504749); also: nearly all actives have a fitted effect of over 60% in size; also: potency is read from the fitted curve at half-maximal effect; conditions: P. falciparum in erythrocytes, SYBR Green DNA, 72 h; series mostly up to 12.8 µM
Procedure, shortened: (§1)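 P. falciparum-infected erythrocytes (0.3% parasitemia, 2.5% hematocrit) incubated with compound 72 h at 37 C, 5% CO2. Parasite DNA detected by SYBR Green after lysis, overnight at room temperature; normalised to 0.29 uM artemisinin and DMSO.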

7G8 = test: as above; conditions: P. falciparum in erythrocytes, SYBR Green DNA, 72 h; series mostly up to 12.8 µM
Procedure, shortened: as §1

AA1029 = test: as above; conditions: P. falciparum in erythrocytes, SYBR Green DNA, 72 h; series mostly up to 12.8 µM
Procedure, shortened: as §1

CP192 = test: as above; conditions: P. falciparum in erythrocytes, SYBR Green DNA, 72 h; series mostly up to 28.7 µM
Procedure, shortened: as §1

CP194 = test: as above; conditions: P. falciparum in erythrocytes, SYBR Green DNA, 72 h; series mostly up to 12.8 µM
Procedure, shortened: as §1

CP203 = test: as above; conditions: P. falciparum in erythrocytes, SYBR Green DNA, 72 h; series mostly up to 12.8 µM
Procedure, shortened: as §1

CP211 = test: as above; conditions: P. falciparum in erythrocytes, SYBR Green DNA, 72 h; series mostly up to 12.8 µM
Procedure, shortened: as §1

CP260 = test: as above; conditions: P. falciparum in erythrocytes, SYBR Green DNA, 72 h; series mostly up to 12.8 µM
Procedure, shortened: as §1

CP266 = test: as above; conditions: P. falciparum in erythrocytes, SYBR Green DNA, 72 h; series mostly up to 28.7 µM
Procedure, shortened: as §1

CP268 = test: as above; conditions: P. falciparum in erythrocytes, SYBR Green DNA, 72 h; series mostly up to 12.8 µM
Procedure, shortened: as §1

CP297 = test: as above; conditions: P. falciparum in erythrocytes, SYBR Green DNA, 72 h; series mostly up to 12.8 µM
Procedure, shortened: as §1

CP315 = test: as above; conditions: P. falciparum in erythrocytes, SYBR Green DNA, 72 h; series mostly up to 12.8 µM
Procedure, shortened: as §1

DIV14 = test: as above; conditions: P. falciparum in erythrocytes, SYBR Green DNA, 72 h; series mostly up to 12.8 µM
Procedure, shortened: as §1

DIV17 = test: as above; conditions: P. falciparum in erythrocytes, SYBR Green DNA, 72 h; series mostly up to 12.8 µM
Procedure, shortened: as §1

GB4 = test: as above; conditions: P. falciparum in erythrocytes, SYBR Green DNA, 72 h; series mostly up to 12.8 µM
Procedure, shortened: as §1

ICS = test: as above; conditions: P. falciparum in erythrocytes, SYBR Green DNA, 72 h; series mostly up to 12.8 µM
Procedure, shortened: as §1

TAB109 = test: as above; conditions: P. falciparum in erythrocytes, SYBR Green DNA, 72 h; series mostly up to 12.8 µM
Procedure, shortened: as §1

W2 = test: as above; conditions: P. falciparum in erythrocytes, SYBR Green DNA, 72 h; series mostly up to 12.8 µM
Procedure, shortened: as §1

PAD = test: as above; conditions: P. falciparum in erythrocytes, SYBR Green DNA, 72 h; series mostly up to 12.8 µM
Procedure, shortened: as §1

Measured: Potency

CC(=O)O[C@@H](C)C[N+](C)(C)C
inactive: [1] | 3D7 | 7G8 | AA1029 | CP192 | CP194 | CP203 | CP211 | CP260 | CP266 | CP268 | CP297 | CP315 | DIV14 | DIV17 | GB4 | ICS | TAB109 | W2

CC(=O)Nc1c(I)c(C(=O)N[C@H]2[C@@H](O)[C@H](O)[C@H](CO)O[C@@H]2O)c(I)c(N(C)C(C)=O)c1I
inactive: [1] | 3D7 | 7G8 | AA1029 | CP192 | CP194 | CP203 | CP211 | CP260 | CP266 | CP268 | CP297 | CP315 | DIV14 | DIV17 | GB4 | ICS | PAD | TAB109 | W2

CN(N=O)C(=O)N[C@H]1[C@@H](O)[C@H](O)[C@H](CO)O[C@@H]1O
inactive: 3D7 | 7G8 | AA1029 | CP192 | CP194 | CP203 | CP211 | CP260 | CP266 | CP268 | CP297 | CP315 | DIV14 | DIV17 | GB4 | ICS | PAD | TAB109 | W2

O=c1[nH]c(=O)n([C@@H]2C[C@H](O)[C@H](CO)O2)cc1I
inactive: [1] | 3D7 | 7G8 | AA1029 | CP192 | CP194 | CP203 | CP211 | CP260 | CP266 | CP268 | CP297 | CP315 | DIV14 | DIV17 | GB4 | ICS | PAD | TAB109 | W2

CC(C)(O/N=C(\C(=O)N[C@@H]1C(=O)N2C(C(=O)[O-])=C(C[n+]3ccccc3)CS[C@@H]12)c1csc(N)n1)C(=O)O
inactive: 3D7 | 7G8 | AA1029 | CP192 | CP194 | CP203 | CP211 | CP260 | CP266 | CP268 | CP297 | CP315 | DIV14 | DIV17 | GB4 | ICS | PAD | TAB109 | W2

C[C@@H](CN(C)C)CN1c2ccccc2CCc2ccccc21
inactive: [1] | 3D7 | AA1029 | CP192 | CP260 | CP266 | CP268 | CP297 | CP315 | PAD | TAB109

C[C@H](NCCc1ccc(O)cc1)[C@@H](O)c1ccc(O)cc1
inactive: [1] | 3D7 | 7G8 | AA1029 | CP192 | CP194 | CP203 | CP211 | CP266 | CP268 | CP297 | CP315 | DIV14 | DIV17 | GB4 | ICS | PAD | TAB109 | W2

COCCc1ccc(OC[C@H](O)CNC(C)C)cc1
inactive: [1] | 3D7 | 7G8 | AA1029 | CP192 | CP194 | CP203 | CP211 | CP260 | CP266 | CP268 | CP297 | CP315 | DIV14 | DIV17 | GB4 | ICS | PAD | TAB109 | W2

C[n+]1ccccc1/C=N\O
inactive: [1] | 3D7 | 7G8 | AA1029 | CP192 | CP194 | CP203 | CP211 | CP260 | CP266 | CP268 | CP297 | CP315 | DIV14 | DIV17 | GB4 | ICS | PAD | TAB109 | W2

COc1c(O)cc2c(c1O)[C@@H]1O[C@@H](CO)[C@@H](O)[C@@H](O)[C@@H]1OC2=O
inactive: [1] | 3D7 | 7G8 | AA1029 | CP192 | CP194 | CP203 | CP211 | CP260 | CP266 | CP268 | CP297 | CP315 | DIV14 | DIV17 | GB4 | ICS | PAD | TAB109 | W2

CN[C@@H](CC(C)C)C(=O)N[C@@H]1C(=O)N[C@H](CC(N)=O)C(=O)N[C@@H]2C(=O)N[C@H]3C(=O)N[C@H](C(=O)N[C@H](C(=O)O)c4cc(O)cc(O)c4-c4cc3ccc4O)[C@H](O)c3ccc(c(Cl)c3)Oc3cc2cc(c3O[C@H]2O[C@@H](CO)[C@@H](O)[C@@H](O)[C@@H]2O[C@@H]2C[C@](C)(N)[C@H](O)[C@H](C)O2)Oc2ccc(cc2Cl)[C@@H]1O
inactive: 3D7 | 7G8 | AA1029 | CP192 | CP194 | CP203 | CP211 | CP260 | CP266 | CP268 | CP297 | CP315 | DIV14 | DIV17 | GB4 | ICS | PAD | TAB109 | W2

C[C@@H](C(=O)O)c1ccc(C(=O)c2cccs2)cc1
inactive: [1] | 3D7 | 7G8 | AA1029 | CP192 | CP194 | CP203 | CP211 | CP260 | CP268 | CP297 | CP315 | DIV14 | DIV17 | GB4 | ICS | PAD | TAB109 | W2

CC(C)NC[C@H](O)c1cc(O)cc(O)c1
inactive: 3D7 | 7G8 | AA1029 | CP192 | CP194 | CP203 | CP211 | CP266 | CP268 | CP297 | CP315 | DIV14 | DIV17 | GB4 | ICS | PAD | TAB109 | W2

NC(=O)OC[C@H](O)COc1ccc(Cl)cc1
inactive: [1] | 3D7 | 7G8 | AA1029 | CP192 | CP194 | CP203 | CP211 | CP260 | CP266 | CP268 | CP297 | CP315 | DIV14 | DIV17 | GB4 | ICS | PAD | TAB109 | W2

CN(C)[C@@H]1C(=O)C(C(N)=O)=C(O)[C@]2(O)C(=O)C3=C(O)c4c(O)ccc(Cl)c4[C@H](O)[C@H]3C[C@@H]12
active: ICS 3.98 µM | W2 5.36 µM
inactive: [1] | CP192 | CP194 | CP203 | CP211 | CP266 | CP268 | CP297 | CP315 | DIV14 | DIV17

CN[C@@H]1[C@H](O[C@@H]2O[C@H](CO)[C@@H](N)[C@H](O)[C@@H]2O)O[C@H]2C[C@@H](N)[C@@H](O[C@H]3[C@@H](O)[C@H](O)[C@H](N)C[C@@H]3N)O[C@H]2[C@H]1O
inactive: 3D7 | 7G8 | AA1029 | CP194 | CP203 | CP211 | CP260 | CP266 | CP268 | CP297 | CP315 | DIV14 | DIV17 | GB4 | ICS | PAD | TAB109 | W2

O=C(O)/C=C\c1ccc(Cn2ccnc2)cc1
inactive: [1] | 3D7 | 7G8 | AA1029 | CP192 | CP194 | CP203 | CP211 | CP260 | CP268 | CP297 | CP315 | DIV14 | DIV17 | GB4 | ICS | PAD | TAB109 | W2

C/C=C\C(=O)N(CC)c1ccccc1C
inactive: [1] | 3D7 | 7G8 | AA1029 | CP194 | CP203 | CP211 | CP260 | CP266 | CP268 | CP297 | CP315 | DIV14 | DIV17 | GB4 | ICS | PAD | TAB109 | W2

O=c1[nH]cnc2c1ncn2C1OC(CO)C(O)C1O (configuration not stated)
inactive: [1] | 3D7 | 7G8 | AA1029 | CP194 | CP203 | CP211 | CP260 | CP266 | CP268 | CP297 | DIV14 | DIV17 | GB4 | ICS | PAD | TAB109 | W2

CO/N=C(/C(=O)NC1C(=O)N2C(C(=O)O)=C(CSc3nc(=O)c(O)nn3C)CSC12)c1csc(N)n1 (configuration not stated)
inactive: 3D7 | 7G8 | AA1029 | CP192 | CP194 | CP203 | CP211 | CP260 | CP266 | CP268 | CP297 | CP315 | DIV17 | GB4 | ICS | PAD | TAB109
